Data on seven compounds can be found in PubChem BioAssay (NCI).

The structures appear in SMILES notation. Compounds without any hit were thinned out: in the full panel of roughly 83,000, 20% have a hit.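 Single-concentration screen, 48 h exposure, 96-well plates. Endpoint: percent growth. Below 10 = active.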 Values without a mark were called inactive. The source made the active and inactive calls.

Some test systems named below: NCI-H23 lung; NCI-H226 lung; NCI-H322M lung; HOP-62 NSCLC; NCI-H460 lung; HOP-92 NSCLC; NCI-H522 lung; A549/ATCC NSCLC; 786-0 renal; COLO 205 colon; DU-145 prostate; K-562 leukemia; MALME-3M melanoma; MDA-MB-231 breast; RXF 393 renal; SF-268 CNS; SF-295 CNS; SF-539 CNS; UACC-257 melanoma; M14 melanoma.
Common to all, as to test: NCI-60 one-dose screen, 48 h (100 = growth as untreated, 0 = no growth, -100 = all killed)
Common to all, as to conditions: 10 µM unless noted

On to `NS(=O)(=O)c1ccc(Nc2nc(N/N=C/c3ccc4c(c3)OCO4)nc(Nc3ccccc3)n2)cc1`, for which the growth in the assay with NCI-H23 lung is 25.1%; in the assay on NCI-H226 lung, 65%; in the assay on NCI-H322M lung, 61.3%; with HOP-62 NSCLC, 29%; in the assay on NCI-H460 lung it was 2.83% (active); in the assay on HOP-92 NSCLC, 66%. Moreover, the growth was 60.8% in the assay on NCI-H522 lung; 74.7% with A549/ATCC NSCLC; 61.1% in the assay with 786-0 renal; 49.7% in the assay on COLO 205 colon; 41% with DU-145 prostate; 33.2% in the assay with K-562 leukemia. In addition, the growth is 58.6% in the assay on MALME-3M melanoma; 59.6% in the assay with MDA-MB-231 breast; 22.4% in the assay on RXF 393 renal; 42.6% in the assay with SF-268 CNS; 64.5% in the assay on SF-295 CNS; 16.7% with SF-539 CNS. Besides, the growth is 84.6% in the assay with UACC-257 melanoma and 38.7% in the assay with M14 melanoma.

In the case of `COC(=O)N1CCN(CCNCc2ccc(NC(=O)c3ccc(C)c(C#Cc4cnc5cccnn45)c3)cc2C(F)(F)F)CC1`, the growth with NCI-H23 lung was 36.2%; in the assay with NCI-H226 lung, 31.1%; in the assay with NCI-H322M lung, 75.3%; with HOP-62 NSCLC, 24.9%; in the assay with NCI-H460 lung it was 22.2%; with HOP-92 NSCLC, 12.2%. Moreover, the growth in the assay on NCI-H522 lung is 30.2%; with A549/ATCC NSCLC, 27.9%; with 786-0 renal, 38.2%; in the assay on COLO 205 colon, 2.48% (active); with DU-145 prostate, 44.9%; in the assay on K-562 leukemia, 5.18% (active). Further, the growth in the assay on MALME-3M melanoma was -49.1% (active); with MDA-MB-231 breast, -9.19% (active); in the assay with RXF 393 renal it was -47.2% (active); in the assay on SF-268 CNS it was 28.2%; in the assay on SF-295 CNS, -25.1% (active); in the assay with SF-539 CNS it was -15.9% (active). Also, the growth with UACC-257 melanoma was -10.6% (active); in the assay on M14 melanoma, 8.75% (active).

Regarding `O=C(Nc1ccc(Cl)c(C(F)(F)F)c1)Nc1ccc2oc(=O)ccc2c1`, the growth with NCI-H23 lung is 4.85% (active); in the assay with NCI-H226 lung it was 26.6%; with NCI-H322M lung, 60.5%; in the assay on HOP-62 NSCLC, 73.4%; with NCI-H460 lung, 18.1%; with HOP-92 NSCLC, -1.84% (active). Moreover, the growth was 20.3% in the assay with NCI-H522 lung; 39.8% in the assay with A549/ATCC NSCLC; 70.3% in the assay with 786-0 renal; 58% with COLO 205 colon; 40.5% in the assay with DU-145 prostate; 19.1% in the assay on K-562 leukemia. The growth is 42.6% in the assay with MALME-3M melanoma; 69.3% in the assay with MDA-MB-231 breast; 89.2% with RXF 393 renal; 65% in the assay with SF-268 CNS; 5.31% (active) in the assay with SF-295 CNS; 63.3% in the assay with SF-539 CNS. Moreover, the results for the growth in the assay on UACC-257 melanoma and in the assay with M14 melanoma were 64.4% and 49.6%, respectively.

Turning to `CC(=O)OC[C@@]12Oc3c(cccc3-c3ccc(O)c4c3O[C@]3(COC(C)=O)C(=C4O)C(=O)C[C@H](C)[C@@H]3OC(C)=O)C(O)=C1C(=O)C[C@H](C)[C@@H]2OC(C)=O`, the growth was 2.54% (active) in the assay on NCI-H23 lung; 25.9% with NCI-H226 lung; 33.1% in the assay with NCI-H322M lung; 8.14% (active) in the assay on HOP-62 NSCLC; 10.3% in the assay with NCI-H460 lung; -25.2% (active) in the assay on HOP-92 NSCLC. In addition, the growth was -7.22% (active) with NCI-H522 lung; 19.4% in the assay with A549/ATCC NSCLC; 27.7% with 786-0 renal; -3.3% (active) with COLO 205 colon; 20.7% in the assay with DU-145 prostate; 11.6% in the assay on K-562 leukemia. For the same compound, the growth with MALME-3M melanoma is -15.5% (active); in the assay with MDA-MB-231 breast, 5.9% (active); in the assay with RXF 393 renal, 11.9%; in the assay with SF-268 CNS, 17.2%; in the assay on SF-295 CNS, -21.9% (active); in the assay on SF-539 CNS, 18.4%. Besides, the growth in the assay with UACC-257 melanoma is -8.95% (active); in the assay with M14 melanoma, 21.8%.

Turning to `O=C1Nc2ccc(F)cc2/C1=C\C(=O)c1ccc(NS(=O)(=O)c2ccccc2)cc1`, the growth was 84.3% in the assay with NCI-H23 lung; 95.6% in the assay on NCI-H226 lung; 93.8% in the assay on NCI-H322M lung; 103% with HOP-62 NSCLC; 101% in the assay with NCI-H460 lung; 82.7% with HOP-92 NSCLC. For the same compound, the growth is 70.2% in the assay with NCI-H522 lung; 97.4% in the assay on A549/ATCC NSCLC; 98.6% in the assay on 786-0 renal; 113% in the assay with COLO 205 colon; 92.1% in the assay on DU-145 prostate; 49.1% in the assay on K-562 leukemia. Further, the growth with MALME-3M melanoma is 79.7%; with MDA-MB-231 breast it was 90.4%; in the assay with RXF 393 renal, 72.3%; in the assay on SF-268 CNS, 97.9%; in the assay on SF-295 CNS it was 96.4%; in the assay on SF-539 CNS, 97.5%. The values for the growth with UACC-257 melanoma and in the assay with M14 melanoma were 95.9% and 90.7%, respectively.

Consider `Cc1c(C(=O)/C=C/c2ccc(Cl)cc2)nnn1-c1ccc2oc(=O)ccc2c1`, for which the growth in the assay on NCI-H23 lung is 92.9%; in the assay on NCI-H226 lung it was 85.4%; in the assay with NCI-H322M lung it was 98.5%; in the assay with HOP-62 NSCLC it was 107%; in the assay on NCI-H460 lung it was 102%; in the assay with HOP-92 NSCLC, 79.4%. The growth in the assay with NCI-H522 lung was 88.8%; in the assay with A549/ATCC NSCLC it was 103%; with 786-0 renal, 101%; in the assay with COLO 205 colon it was 108%; in the assay on DU-145 prostate, 104%; in the assay on K-562 leukemia it was 83.4%. The growth in the assay on MALME-3M melanoma is 98.8%; in the assay with MDA-MB-231 breast it was 94%; with RXF 393 renal, 86.5%; in the assay with SF-268 CNS it was 102%; in the assay on SF-295 CNS it was 88.9%; with SF-539 CNS, 99.5%. The growth in the assay with UACC-257 melanoma is 99.9%; with M14 melanoma, 95.6%.

Take `N#Cc1c(-c2cccs2)cc(-c2cnccn2)nc1SCC(=O)N/N=C/c1ccncc1`: the growth was 102% with NCI-H23 lung; 104% in the assay on NCI-H226 lung; 116% in the assay on NCI-H322M lung; 106% with HOP-62 NSCLC; 108% with NCI-H460 lung; 98.4% in the assay on HOP-92 NSCLC. For the same compound, the growth in the assay with NCI-H522 lung was 96.1%; in the assay on A549/ATCC NSCLC, 107%; in the assay on 786-0 renal it was 104%; in the assay on COLO 205 colon it was 118%; in the assay with DU-145 prostate it was 112%; with K-562 leukemia, 96.1%. The growth is 120% in the assay with MALME-3M melanoma; 102% in the assay with MDA-MB-231 breast; 105% in the assay on RXF 393 renal; 106% in the assay on SF-268 CNS; 99.4% in the assay with SF-295 CNS; 97.6% with SF-539 CNS. The growth was 107% in the assay with UACC-257 melanoma and 110% in the assay on M14 melanoma.
